According to the supplement of paper PMC8728848:
This excerpt belongs to a sample that is enriched for the strongest signals.

How the values were obtained:
Assay in all cases: glycan array binding signal (z-score within array); higher = stronger binding
Conditions in all cases: glycan notation: IUPAC condensed, linker removed
[1] = target: Man(a1-2)Man(a1-3)Man
Method in brief: (§1)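 Arrays were curated from the Consortium for Functional Glycomics database, 3228 in total, and kept only where the protein sequence was available. Binding is expressed as a within-array Z-score. This score was averaged across arrays of the same protein sequence at different concentrations or buffers and across linkers, and negative values can be read as non-binding.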

[2] = target: Neu5Ac(a2-3)Gal(b1-3)GalNAc(b1-4)[Neu5Ac(a2-3)]Gal(b1-4)Glc
Method in brief: as §1

[3] = target: Neu5Ac(a2-3)Gal(b1-3)[Fuc(a1-4)]GlcNAc
Method in brief: as §1

[4] = target: Neu5Ac(a2-3)Gal(b1-3)[Neu5Ac(a2-3)Gal(b1-4)]GlcNAc
Method in brief: as §1

[5] = target: Neu5Ac(a2-3)Gal(b1-4)GlcNAc
Method in brief: as §1

[6] = target: Neu5Ac(a2-3)Gal(b1-4)GlcNAc(b1-2)Man(a1-3)[GlcNAc(b1-2)Man(b1-4)GlcNAc(b1-2)Man(a1-6)]Man(b1-4)GlcNAc(b1-4)GlcNAc
Method in brief: as §1

[7] = target: Neu5Ac(a2-3)Gal(b1-4)[Fuc(a1-3)]GlcNAc6S
Method in brief: as §1

[8] = target: Neu5Ac(a2-3)Gal6S(b1-4)GlcNAc
Method in brief: as §1

[9] = target: Neu5Ac(a2-3)[GalNAc(b1-4)]Gal(b1-4)GlcNAc(b1-3)GalNAc
Method in brief: as §1

[10] = target: Neu5Ac(a2-6)Gal(b1-4)Glc
Method in brief: as §1

[11] = target: Neu5Ac(a2-6)Gal(b1-4)GlcNAc(b1-2)Man(a1-3)[GlcNAc(b1-2)Man(a1-6)]Man(b1-4)GlcNAc(b1-4)GlcNAc
Method in brief: as §1

[12] = target: Neu5Ac(a2-6)Gal(b1-4)GlcNAc(b1-3)Gal(b1-4)GlcNAc(b1-3)Gal(b1-4)GlcNAc
Method in brief: as §1

[13] = target: Neu5Ac(a2-6)GlcNAc(b1-4)GlcNAc
Method in brief: as §1

[14] = target: Neu5Ac(a2-8)Neu5Ac(a2-8)Neu5Ac
Method in brief: as §1

[15] = target: Neu5Ac(b2-6)GalNAc
Method in brief: as §1

[16] = target: Neu5Gc(b2-6)Gal(b1-4)GlcNAc
Method in brief: as §1

B1: Strep tagII-anxA1 (Homo sapiens), P04083 (protein)
chain: MAMVSEFLKQAWFIENEEQEYVQTVKSSKGGPGSAVSPYPTFNPSSDVAALHKAIMVKGVDEATIIDILTKRNNAQRQQIKAAYLQETGKPLDETLKKALTGHLEEVVLALLKTPAQFDADELRAAMKGLGTDEDTLIEILASRTNKEIRDINRVYREELKRDLAKDITSDTSGDFRNALLSLAKGDRSEDFGVNEDLADSDARALYEAGERRKGTDVNVFNTILTTRSYPQLRRVFQKYTKYSKHDMNKVLDLELKGDIEKCLTAIVKCATSKPAFFAEKLHQAMKGVGTRHKALIRIMVSRSEIDMNDIKAFYQKMYGISLCQAILDETKGDYEKILVALCGGN
glycan array binding signal (z-score) [1]: -0.123
glycan array binding signal (z-score) [2]: -0.502
glycan array binding signal (z-score) [3]: -0.529
glycan array binding signal (z-score) [4]: -0.763
glycan array binding signal (z-score) [5]: -0.209
glycan array binding signal (z-score) [6]: -0.74
glycan array binding signal (z-score) [7]: -0.736
glycan array binding signal (z-score) [8]: -0.312
glycan array binding signal (z-score) [9]: -0.294
glycan array binding signal (z-score) [10]: 0.446
glycan array binding signal (z-score) [11]: -0.496
glycan array binding signal (z-score) [12]: 0.122
glycan array binding signal (z-score) [13]: -0.032
glycan array binding signal (z-score) [14]: -0.49
glycan array binding signal (z-score) [15]: -0.503
glycan array binding signal (z-score) [16]: -0.654
